TDP1 cell noCPT: qHTS for Inhibitors of human tyrosyl-DNA phosphodiesterase 1 (TDP1): qHTS in cells in absence of CPT; actives 15% (n = 420,000); DT40 Tdp1-/- hTDP1 cells, no CPT, ATP luminescence, 48 h; AID 686978, 2013; Potency, µM (doses to about 46.2 µM), without a hit: at the highest dose activity change, negative = growth inhibition, actives largely listed as inhibitors; note: % is set by controls: 0 for no effect and ±100 for the full control effect; nearly all actives have a fitted effect of over 55% in size
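Chicken DT40 Tdp1-/- cells stably complemented with human TDP1 were seeded at 400 cells/well with DMSO in place of 20 nM camptothecin. After compound pinning, cells grew at least 48 hr at 37 °C; viability read by CellTiter-Glo luminescence.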
TGFb SMAD3 inh: TGF-b pathway inhibition. Potency, µM (titrated, usually from 46.1 µM), inactives show top-dose activity, negative = inhibition, usual class: inhibitors. actives 1.2% (n = 410,000). HepG2 CAGA-GFP TGF-b/SMAD3 reporter, GFP fluorescence, 18 h; TGF-beta stimulated, 500 pg/mL final; note: % is set by controls: 0 for no effect and ±100 for the full control effect; nearly all actives have a fitted effect of over 65% in size
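TGF-beta reporter screen: HEPG2 CAGA-GFP, 1% FBS, 500 pg/mL TGF-beta final, 18 h; per-cell GFP summed per well; curves fitted and categorized by class.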
DT40 TDP1 CPT: growth inhibition of DT40 Tdp1-/-;hTDP1 cells with camptothecin (screen for TDP1 inhibitors); Potency, µM (doses to about 46.2 µM), without a hit: at the top dose activity change, negative = growth inhibition, usual class: inhibitors; actives 12% (n = 420,000); chicken DT40 Tdp1-/-;hTDP1 cells + 20 nM CPT, ATP luminescence, 48 h; note: % is set by controls: 0 for no effect and ±100 for the full control effect; nearly all actives have a fitted effect of over 55% in size
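Cell growth measured by CellTiter-Glo luminescence after a minimum 48 h, 37 C compound exposure with 20 nM CPT in Tdp1-knockout DT40 cells stably expressing hTDP1, seeded 400/well; qHTS titration format.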
HepG2 viability: kills HepG2 cells in TGF-b inhibitor counter-screen. HepG2 CAGA-GFP viability, ATP luminescence, 18 h. Potency, µM (top dose mostly 46.1 µM), for the others: top-dose activity change, negative = cytotoxicity, most hits filed as cytotoxic. actives 0.76% (n = 410,000). AID 588856
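CellTiter-Glo luminescence gave cytotoxicity after 18 hours at 37 degrees C. The cells were HepG2 CAGA-GFP in 1% FBS DMEM, stimulated with 500 pg/mL TGF-beta after compound addition. %Activity was normalised to no-cell wells (complete cell-killing) and DMSO (no toxicity), and curves were fitted and classified.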
HT1080NT lethal: kills 2HG-producing HT-1080-NT fibrosarcoma cells; HT-1080-NT fibrosarcoma viability, CellTiter-Glo ATP luminescence, 48 h; Potency, µM (doses to about 46.1 µM), without a hit: at the highest dose activity, negative = less viability, actives largely listed as cytotoxic; actives 1.6% (n = 360,000);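 note: NT is the 2HG producing partner of a matched IDH1 knockdown line; 0% = DMSO-treated cells and -100% = media-only wells without cells; nearly all actives have a fitted effect of over 55% in size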
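Viability by CellTiter-Glo luminescence after 48 h compound exposure at 37C of HT-1080-NT cells (750/well, RPMI, 5% FBS). % activity scaled between DMSO wells and medium-only wells, then curve-fitted and categorized by curve class.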
HT1080 IDH1KD tx: HT-1080 IDH1 knockdown cell toxicity (counter line); HT-1080 IDH1 knockdown viability, ATP luminescence, 48 h; Potency, µM (series often up to 46.1 µM), for inactives: at the highest dose activity, negative = toxicity, actives largely listed as cytotoxic; actives 2% (n = 360,000); AID 686971;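 note: 0% = DMSO wells and -100% = cell-free medium wells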
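% activity derives from luminescence (CellTiter-Glo), normalised to DMSO and no-cell wells. HT-1080-IDH1KD cells, 750/well, had 48 h compound exposure at 37 °C.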
An asterisk follows results filed as active; u = inconclusive; x = no result shown; [ ] = remark or other dose. Hits are enriched below; roughly 17% of the tested compounds scored in any of these assays. Calls come from the whole dose curve; as a rule, active = well fitted curve in the direction sought with a large enough effect; inconclusive = small, poorly fitted or top-dose-only effect, or another doubt; inactive = no such curve, though single readings can be large; an effect the other way counts as inactive or inconclusive. Potency is the fitted concentration of half-maximal effect.

SMILES | TDP1 cell noCPT | TGFb SMAD3 inh | DT40 TDP1 CPT | HepG2 viability | HT1080NT lethal | HT1080 IDH1KD tx
CN(C)S(=O)(=O)c1ccc2c(c1)Cc1cc(S(=O)(=O)N(C)C)ccc1-2 | -9.3% | 2.4% | 16.1% | -36.4% | u | 0.9%
Cc1ccc(S(=O)(=O)Nc2cccnc2Oc2ccc(Cl)cc2)cc1 | -10.0% | 13.4% | -0.2% | -5.0% | 1.0% | -8.0%
O=C(/C=C/Sc1ccccc1)c1ccccc1 | 5.17µM* | 10µM* | 5.8µM* | 15.8µM* | 2.82µM* | 5.62µM*
COc1ccc(OC)c(NC(=O)Cn2c(=O)c3cccn3c3ccccc32)c1 | 11.6µM* | u | u | -13.8% | x | x
O=C(N/N=C/c1ccc(Cl)cc1)c1cc(-c2cccnc2)nc2ccccc12 | 7.31µM* | -30.8% | u | 1.5% | u | u
CCCCC1CCC(C(=O)N(CCC(C)C)c2c(N)n(CCCC)c(=O)[nH]c2=O)CC1 (configuration not stated) | u | -1.8% | u | -7.2% | -0.4% | 11.3%
COc1ccc(N(CC(C)C)S(=O)(=O)c2nnc(NC(=O)c3cccs3)s2)cc1 | 20.6µM* | 0.0% | u | -0.6% | x | x
COc1ccc(SC2=C[C@@]3(O)CC[C@@H](O)[C@@](Sc4ccc(OC)cc4)(C2=O)[C@H]3O)cc1 | 16.4µM* | x | 23.1µM* | x | -13.3% | -18.4%
O=C(c1ccnc(-n2cnnn2)c1)N1CCOc2ccc(C(O)CCc3ccccc3)cc2C1 (configuration not stated) | -18.8% | x | -28.7% | x | x | x
Cc1ccccc1Cn1nnc2c(=O)[nH]c(C3CCCN(C(=O)c4ccc(C(C)(C)C)cc4)C3)nc21 (configuration not stated) | 25.9µM* | u | u | -103.6% | x | x
COc1ccc(CCNC(=O)CSc2nnc(-c3ccc(F)cc3)c3ccccc23)cc1OC | u | u | u | -40.7% | -3.2% | -1.4%
COC(=O)/C(C#N)=C/c1ccc(-c2ccc(S(N)(=O)=O)cc2)o1 | -25.9% | u | -1.0% | -24.8% | 1.3% | -1.1%
Cc1ccc(NC(=O)c2ncn(CCCNCC3CCCO3)n2)cc1C (configuration not stated) | -26.4% | -5.8% | 4.7% | 5.0% | -1.0% | -5.3%
O=C1NC[C@@H](c2ccccc2)OC(=O)[C@@H](Cc2ccc(F)cc2)CC/C=C/C[C@@H]1CC(=O)N(CCO)Cc1ccccc1 | 14.6µM* | u | 16.4µM* | x | -21.5% | x
CCOc1ccc2nc(NC(=O)c3ccccn3)sc2c1 | 0.651µM* | -8.7% | 0.82µM* | -32.2% | u | 16.4µM*
Cc1cc(=O)oc2c3c(ccc12)OCN(Cc1ccc(Cl)cc1)C3 | u | 5.0% | u | -6.7% | x | x
COc1ccc(-c2nc(CSCC(=O)N3CCN(c4cccc(C)c4C)CC3)c(C)o2)cc1OC | 23.1µM* | -26.9% | 18.4µM* | -37.7% | x | x
Cc1ccc(Cn2nnc3c(=O)n(CC(=O)OCc4ccccc4)cnc32)cc1 | 16.4µM* | u | 18.4µM* | -22.6% | 6.8% | 8.9%
COc1ccc(N2CCN(S(=O)(=O)c3cc(-c4cc(C)no4)ccc3C(C)C)CC2)cc1 | u | 11.3% | u | -10.4% | 17.8% | 11.2%
CSC1=C(C#N)C(c2ccc(Cl)cc2)C2=C(CC(C)(C)CC2=O)N1 (configuration not stated) | 0.92µM* | 11.2µM* | 0.92µM* | 4.4% | -29.2% | 8.2µM*
Cc1ccccc1OCCCN1C(=O)C(=O)c2cccc(C)c21 | 1.84µM* | u | 2.59µM* | -24.2% | u | u
O=C(Nc1ccccc1N1CCCC1)C1CCN(C(=O)c2ccc(Cl)cc2)CC1 | u | -12.4% | u | 39.3% | 1.5% | 3.0%
C=CCS(=O)(=O)c1nc2ccccc2s1 | 20.6µM* | 17.8µM* | 16.4µM* | 10µM* | -8.8% | -4.9%
CCCCOc1c(Br)cc(/C=C2\N=C(C)OC2=O)cc1OCC | u | 6.9% | 13µM* | 0.4% | -2.1% | -5.8%
CSc1ccc(-c2nc3cc(C)ccn3c2Nc2ccc(C)cc2)cc1 | u | -3.3% | -22.7% | -1.4% | x | x
SMILES | TDP1 cell noCPT | TGFb SMAD3 inh | DT40 TDP1 CPT | HepG2 viability | HT1080NT lethal | HT1080 IDH1KD tx
c1ccc2oc(-c3[nH]ncc3CN(Cc3ccncc3)CC3CCCO3)cc2c1 (configuration not stated) | 25.9µM* | 0.1% | u | -59.9% | 8.0% | 0.7%
CCCN(C(=O)CCNC(=O)Cn1cnc2ccccc2c1=O)c1cccc(Cl)c1 | -32.2% | -3.6% | 9.9% | 7.4% | -7.7% | -2.8%
COc1ccc(NC(=O)CSc2c(C(C)C)cnc3c2c(=O)n(C)c(=O)n3C)c(OC)c1 | 23.1µM* | 0.0% | 23.1µM* | -3.9% | x | x
CNC(=O)C1CC(=O)N(c2ccc(OCC(=O)Nc3ccccc3)cc2)C1 (configuration not stated) | -6.7% | -8.5% | 12.5% | 9.8% | 6.8% | -0.5%
CCN(C(=O)C1CCN(S(=O)(=O)c2ccc3c(c2)CCCN3C(=O)C2CCC2)CC1)c1cccc(C)c1 | 18.4µM* | 1.8% | 16.4µM* | 3.1% | x | x
Cc1ccccc1-c1nc(SCC(=O)NCc2ccco2)c2c(=O)n(C)c(=O)n(C)c2n1 | 6.6% | -4.3% | -23.5% | -0.1% | x | x
COc1cccc(-c2nc(CS(=O)(=O)CC(=O)NCCc3ccc(OC)cc3OC)c(C)o2)c1 | 23.1µM* | u | 18.4µM* | -16.5% | -2.8% | -20.2%
Cc1nc(N2CCCC2)c2c(C(=O)N3CCN(c4cc(Cl)ccc4C)CC3)c(C)oc2n1 | 18.4µM* | u | u | -15.7% | x | x
COc1ccc(/C=C/C(=O)N2CCN(c3ccccn3)CC2)c2ccccc12 | 25.9µM* | u | u | 6.1% | -27.9% | -1.8%
COc1ccc(Cc2nc(-c3ccc(Cl)cc3)no2)cc1 | -25.5% | -10.7% | -6.1% | -22.5% | 19.9% | 6.9%
O=C(NCc1ccco1)/C(=C/c1cccc(C(F)(F)F)c1)c1nc2ccccc2[nH]1 | 5.8µM* | -17.5% | 9.2µM* | -28.9% | u | u

Bioassay records from PubChem BioAssay.
